PI4K2A inh = PI4K2A (human) kinase inhibition; activity change, negative = inhibition, % at 76.9 µM; actives 0.13% (n = 420,000); Q9BTU6; purified PI4K2A, ADP-Glo luminescence, 1 h; active compounds read low; AID 1346378; in the data active = activity change below about -50%; inconclusive = mostly about -30% to -49%;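 note: -100% = wells without enzyme as full effect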
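In this quantitative HTS, ADP production by PI4K2A was quantified luminescently after 1 h at ambient temperature; 100 microM adenosine served as plate-quality control.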
TrxR1 inh = rat TrxR1 inhibition. actives 1% (n = 390,000). O89049. recombinant rTrxR1, NADPH fluorescence consumption, selenite substrate. AID 588453. Potency, µM (titrated, usually from 114 µM), for the others: top-dose activity change, negative = inhibition, hits mostly inhibitors; note: potency is the fitted concentration of half-maximal effect; nearly all actives have a fitted effect of over 65% in size
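Rat TrxR1 (90 nM in the dispensed reagent) was pre-reduced with 400 uM NADPH for 5 min at room temperature, then incubated with compound for 15 min. After 400 uM selenite was added, NADPH fluorescence (Ex 340/Em 450 nm) was followed for 8 min.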
GALK inh = inhibitors of human galactokinase; Purified GALK, Kinase-Glo residual ATP luminescence; Potency, µM (series often up to 57.5 µM), for inactives: at the highest dose activity change, negative = inhibition, actives largely listed as inhibitors; actives 0.007% (n = 270,000); AID 1868; P51570; note: potency is the fitted concentration of half-maximal effect
Target sequence (P51570 whole entry, looked up): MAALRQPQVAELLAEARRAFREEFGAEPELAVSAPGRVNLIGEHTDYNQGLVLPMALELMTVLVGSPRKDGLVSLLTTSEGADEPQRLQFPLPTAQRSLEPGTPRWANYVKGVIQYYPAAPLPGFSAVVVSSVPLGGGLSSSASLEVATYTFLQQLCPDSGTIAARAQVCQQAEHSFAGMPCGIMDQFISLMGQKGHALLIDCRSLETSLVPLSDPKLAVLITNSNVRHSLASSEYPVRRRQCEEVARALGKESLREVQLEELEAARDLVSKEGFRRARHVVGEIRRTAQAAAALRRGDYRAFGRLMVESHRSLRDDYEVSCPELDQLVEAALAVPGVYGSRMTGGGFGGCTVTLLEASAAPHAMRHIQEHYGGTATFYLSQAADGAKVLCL
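Quantitative HTS: GALK 5 nM, ATP 35 uM, galactose 100 uM, 1 h room temperature, then luciferase-based ATP detection.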
TrxR1 substrate = is turned over as a substrate by rat TrxR1. actives 0.01% (n = 390,000). purified TrxR1 substrate turnover, NADPH consumption readout. O89049. Potency, µM (top dose mostly 114 µM), for the others: top-dose activity change, negative = substrate turnover; note: potency is the fitted concentration of half-maximal effect; nearly all actives have a fitted effect of over 50% in size
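Rat TrxR1, dispensed at 90 nM, was prereduced with 400 uM NADPH (final) for 5 min at ~22 deg C, then incubated with compound 15 min before 400 uM selenite. A first-read NADPH fluorescence drop versus no-compound background flagged substrates.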
PKM2 activator = activators of human pyruvate kinase M2 | purified PKM2, Kinase-Glo ATP luminescence, activation; response scale: 0% is enzyme alone, no compound | Potency, µM (titrated, usually from 57.5 µM), for the others: at the highest dose activation, actives largely listed as activators | actives 0.34% (n = 260,000) | AID 1631; note: potency is the fitted concentration of half-maximal effect; nearly all actives have a fitted effect of over 55% in size
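Kinase-Glo luminescence reports ATP generated from ADP (0.1 mM) and PEP (0.5 mM) by purified hPK-M2 after 1 h at room temperature, pH 7.2 imidazole buffer; intermediate enzyme activity allows detecting inhibitors and activators.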
An asterisk follows results filed as active; u = inconclusive; x = no result given; [ ] = dose if it differs, or a comment. An excerpt weighted towards active compounds, which were near 1.2% of everything screened. Unless noted, calls come from the whole dose curve; as a rule, active = well fitted curve in the direction sought with a large enough effect; inconclusive = small, poorly fitted or top-dose-only effect, or another doubt; inactive = no such curve, though single readings can be large; an effect the other way counts as inactive or inconclusive. Unless noted, % is set by controls: 0 for no effect and ±100 for the full control effect.

SMILES	PI4K2A inh	TrxR1 inh	GALK inh	TrxR1 substrate	PKM2 activator
COC(=O)[C@]12C[C@H](CC(=O)NCCc3ccccc3OC)C(=O)N(CCc3ccc(OC)c(OC)c3)C1=C[C@H](C1CCCC1)O[C@@H]2C	-3	x	x	x	x
N#Cc1ncc(Br)cn1	x	-16%	x	8%	x
CS(=O)(=O)c1ccc(C(=O)NCCN2C(=O)S/C(=C\c3cccnc3)C2=O)cc1[N+](=O)[O-]	-21	18µM*	0%	-4%	u
O=C(Nc1ccc(C(=O)N2CCC(N3CCCC3)CC2)cc1)c1ccc(Br)o1	-2	56µM*	x	2%	x
Clc1ccccc1CSc1nnc(-c2cccnc2)n1Cc1ccco1	-29	25µM*	2%	1%	u
O=C1CNC(=O)/C1=C\c1ccc(O)cc1	-4	20µM*	1%	u	2%
O=C(Cn1c(=O)nc(-c2ccccc2)c2cc(Cl)ccc21)NCCCc1ccccc1	-2	10%	x	10%	x
O=C(CN1C(=O)COc2ccccc21)N(Cc1ccccc1)Cc1ccccn1	-4	7%	-1%	-1%	-5%
CC(C)Oc1cccc(C(=O)NC(=S)Nc2cccnc2)c1	-1	22µM*	1%	-1%	4%
CC(C)c1ccc(/C=C/C(=O)Nc2nn[nH]n2)cc1	x	x	3%	x	-1%
COc1ccc(C2CC3CN(C4CCCCC4)C(=O)C3N2C)cc1 (stereo unspecified)	-7	x	x	x	x
Cc1cc(SCC(=O)N2CCN(C(=O)c3ccco3)CC2)c(C)cc1Br	-1	18%	x	0%	x
Cc1ccc(C(C[N+](=O)[O-])n2nc(C)cc2C)cc1 (stereo unspecified)	0	5.6µM*	-2%	-4%	-16%
Cc1cc(O)c(C(c2ccc(F)cc2)N2CCN(c3ccccc3)CC2)c(=O)n1Cc1ccco1 (stereo unspecified)	-2	u	x	5%[57.1 µM]	x
COC(=O)N/N=C(C)\C=C\c1ccco1	-5	40µM*	3%	-12%	-5%
CCOC(=O)CSc1nnc(-c2ccoc2C)n1-c1ccc(OCC)cc1	-13	19%	6%	12%	40µM*
CCCCCC(=O)Nc1cc(S(=O)(=O)O)cc2cc(S(=O)(=O)O)cc(O)c12	-59*	u	x	-3%	x
Cc1ccc(S(=O)(=O)Cc2ccc(C(=O)N3CCN(Cc4ccccc4)CC3)o2)cc1	x	x	1%	x	-5%
O=C(c1cnc(N2CCCCC2)c2ccccc12)N1CCN(c2ccc(Cl)cc2)CC1	-1	29%[57.1 µM]	x	2%[57.1 µM]	x
Cc1c(C#N)c(NC(=O)CCl)n(Cc2ccccc2)c1C	34	3.5µM*	5%	12%[57.1 µM]	0%
CCCCNC(=O)C1CCCN1C(=O)Nc1cc(C)cc(C)c1 (stereo unspecified)	-3	x	x	x	x
N#Cc1ccc(/C=C/C(=O)c2cccnc2)cc1	-13	22µM*	-1%	-9%	8%
O=S(=O)(Nc1ccc2c(c1)OCCO2)c1ccc(F)c(F)c1	2	1%	-2%	-7%	2%
CCOC(=O)c1ccc(NS(=O)(=O)c2cc(-c3onc(C)c3C)ccc2C)cc1	1	-3%[57.1 µM]	x	-3%[57.1 µM]	x
CN(CCO)S(=O)(=O)c1ccc2c(c1)C(=NO)c1cc(S(=O)(=O)N(C)CCO)ccc1-2	6	11%	0%	17%	14%
SMILES	PI4K2A inh	TrxR1 inh	GALK inh	TrxR1 substrate	PKM2 activator
O=C1CN(C(=O)COC(=O)/C=C/c2ccco2)c2ccccc2N1	0	-23%	0%	4%[57.1 µM]	-1%
N#Cc1c(-c2cccs2)nc(SCc2ccc(Cl)cc2)[nH]c1=O	1	23%[57.1 µM]	-12%	8%[57.1 µM]	32µM*
CC(=O)Nc1ccc(-c2nnc(SCc3ccccc3)n2C)cc1	x	5%	x	5%	x
COc1cc(C(=O)NCc2cccc3ccccc23)cc(Cl)c1OC	2	-10%	-5%	-10%	18µM*
CC1(C)CC(=O)C(CS(=O)(=O)c2ccccc2)=C(Cl)C1	4	28µM*	6%	4%	-2%
Cc1cc(C)c(C#N)c(SCCS(=O)(=O)c2ccc(Cl)cc2)n1	5	4%	2%	4%	20µM*

Screens: PubChem BioAssay, National Center for Advancing Translational Sciences (NCATS)
